Assay outcomes (PubChem BioAssay)
Sampled rows, rich in hits. Any-hit rate of the full collection: about 3.5%.
TMEM16A inh: TMEM16A chloride channel inhibitors, primary screen, cell-based, HTS; Anoctamin-1 (Mus musculus), Q8BHY3; HEK293 TMEM16A/YFP iodide influx fluorescence, ionomycin; normalized B-score (activity score, 25-100; higher = stronger inhibition) at 10 µM; 310,000 compounds, 1.2% hits;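 active means ratio plate-corrected score three or more library SD toward inhibition, starting fluorescence score within five deviations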;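 further: score derived from kinetic fluorescence span divided by baseline fluorescence per well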
KCNK9 block: KCNK9 potassium channel inhibitors, primary screen, HEK293 cells, thallium flux; Potassium channel subfamily K member 9 (Homo sapiens), Q9NPC2; FluxOR thallium flux fluorescence; active compounds read low; B-score at 10 µM; AID 488922, 2010; 310,000 compounds, 1.2% hits;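 active means ratio B-score over 3 SD below the library mean, with starting fluorescence within 5 SD of its mean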;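 further: negative B-score means less thallium flux so channel inhibition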
KCNK3 inh: human KCNK3 channel inhibitors, primary screen, CHO cells, FluxOR thallium flux, B-score | Potassium channel subfamily K member 3 (Homo sapiens), O14649 | FluxOR fluorescence; active compounds read low | B-score at 10 µM | 340,000 compounds, 0.84% hits;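 active means B-score under library mean minus 4 SD, starting fluorescence ratio at most library mean plus 5 SD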;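 further: more negative B-score means stronger inhibition of thallium flux through KCNK3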
ANO1 activ: TMEM16A chloride channel activators or potentiators, primary screen, cell-based, HTS; Anoctamin-1 (Mus musculus), Q8BHY3; HEK293 TMEM16A/YFP-H148Q/I152L, iodide quench fluorescence; active compounds read low; B-score at 10 µM; 340,000 compounds, 0.3% hits; AID 623877, 2012;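 active means fluorescence-ratio B-score plate-corrected deviation score at least 3 library SD below zero, with starting fluorescence score within 5 deviations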;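 further: channel opened by trigger with iodide after compound preincubation; score built on the fluorescence ratio of max minus min over baseline; more negative score means more quench and so TMEM16A activation or potentiation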
Kir21 block: inhibitors of mouse Kir2.1 inward-rectifier potassium channel; HEK293-Kir2.1, FluxOR thallium flux fluorescence; active compounds read low; B-score at 10 µM; 310,000 compounds, 0.85% hits; AID 1672, 2009;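 active means fluorescence ratio B-score at or below minus 3 SD of library scores, with starting-brightness B-score within 2 SD, cut at about -4.2 in these data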;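 further: channel flux triggered by added potassium and thallium sulfate stimulus; B-score of peak minus minimum fluorescence over baseline after thallium stimulus; more negative B-score means stronger Kir2.1 block with less thallium influx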
Target sequence (P35561 whole entry, looked up): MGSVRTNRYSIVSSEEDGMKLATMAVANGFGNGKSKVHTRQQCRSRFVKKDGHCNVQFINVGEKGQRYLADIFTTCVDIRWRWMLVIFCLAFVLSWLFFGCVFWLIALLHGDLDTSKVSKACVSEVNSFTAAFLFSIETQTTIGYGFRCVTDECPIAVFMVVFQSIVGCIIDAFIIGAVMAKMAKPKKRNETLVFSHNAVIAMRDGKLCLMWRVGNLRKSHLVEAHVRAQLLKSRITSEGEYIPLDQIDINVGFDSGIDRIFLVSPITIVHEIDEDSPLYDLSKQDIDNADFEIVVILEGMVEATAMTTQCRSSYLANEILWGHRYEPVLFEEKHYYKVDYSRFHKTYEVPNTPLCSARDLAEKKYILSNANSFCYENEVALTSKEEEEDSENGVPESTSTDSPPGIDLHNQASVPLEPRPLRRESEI
KCNK9 block conf: KCNK9 potassium channel inhibitors, confirmation, HEK293 cells, thallium flux, duplicate; shares compounds with KCNK9 block; FluxOR thallium flux fluorescence; inhibition, % at 10 µM; 4,900 compounds, 43% hits; AID 492992, 2010;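 active means thallium signal inhibited by more than 5 SD of the compound-free buffer control wells, on both duplicate plates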
Kir2-1 spec: mouse Kir2.1 channel inhibition, confirmation, selectivity assay for KCNK9 modulator project, cell-based, HEK293, thallium flux. shares compounds with KCNK9 block. Kir2.1 cells, FluxOR thallium flux fluorescence. inhibition, % at 10 µM. 4,900 compounds, 4% hits. AID 492993, 2010;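 active means thallium signal drop more than 5 SD beyond the mean of the no-compound control wells, seen in both duplicate plates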;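 further: signal is fluorescence rise after thallium addition divided by baseline fluorescence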
HEK293 Tl ctr: thallium flux in non-induced HEK293 cells, confirmation, counter-screen for KCNK9 inhibitor project, cell-based, second counter screen, non-induced KCNK9-HEK293; shares compounds with KCNK9 block; FluxOR thallium flux; inhibition, % at 10 µM; 4,900 compounds, 40% hits;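 active means thallium signal drop beyond 5 SD of the untreated control mean, on both duplicate plates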
Large screens that a line does not name were inactive (follow-up assays come after a bar, where shown).

COc1cc(CN2CCN(c3cc(C)ccc3C)CC2)ccc1O	none | KCNK9 block conf inactive | Kir2-1 spec inactive | HEK293 Tl ctr inactive
CSc1ccc(CN2CCN(C(=O)Cc3ccccc3)CC2)cc1	none
CCCCn1c(O)c(/C=C/C=Nc2ccccc2)c(=O)[nH]c1=O	KCNK9 block -9.2 | KCNK9 block conf inactive | Kir2-1 spec inactive | HEK293 Tl ctr 54.5%
CCC1CN(C)CCC1(OC(C)=O)c1ccccc1 (configuration not stated)	none
COc1ccc(OC)c(NP(=O)(Oc2ccccc2)Oc2ccccc2)c1	none
COc1ccc(F)cc1C(=O)C1CCCN(Cc2ccc(O)cc2)C1 (configuration not stated)	none
O=C(NCc1ccccc1)c1cccn(Cc2cccc(Cl)c2)c1=O	KCNK9 block -11.1 | KCNK9 block conf 57.0% | Kir2-1 spec inactive | HEK293 Tl ctr 30.5%
O=C(Cn1nc(-c2ccccc2)ccc1=O)N1CCC2(CC1)OCCO2	none
OC[C@@H](O)CCl	none (no result: KCNK3 inh, ANO1 activ)
CCOC(=O)C1(c2ccccc2)CCN(CCC(=O)Nc2ccc(C(=O)OC)cc2)CC1	none (no result: TMEM16A inh, KCNK9 block, Kir21 block)
Cc1[nH]c2ccccc2c1C(=O)CN1CC=C(c2ccccc2)CC1	none
COc1ccc(OC)c(NP(=O)(Oc2ccc(Cl)cc2)Oc2ccc(Cl)cc2)c1	KCNK9 block -11.2 | KCNK9 block conf 76.0% | Kir2-1 spec inactive | HEK293 Tl ctr 44.0%
CCOC(=O)C1(CCOc2ccccc2)CCN(Cc2ccccc2OC)CC1	none | KCNK9 block conf inactive | Kir2-1 spec inactive | HEK293 Tl ctr inactive
COc1cc(C)c(CN2CCN(c3ccccc3)CC2)cc1C	none | KCNK9 block conf inactive | Kir2-1 spec inactive | HEK293 Tl ctr inactive
Cc1ncc(CN2CCCC(C(=O)c3cccc(OC(C)C)c3)C2)s1 (configuration not stated)	none | KCNK9 block conf inactive | Kir2-1 spec inactive | HEK293 Tl ctr inactive
COC(=O)C(O)(c1ccc(NC(=O)Oc2ccccc2)cc1)C(F)(F)F (configuration not stated)	none
Cc1ccc(C[n+]2c(-c3ccc(C)cc3)cc(-c3ccc(C)cc3)cc2-c2ccc(C)cc2)cc1	TMEM16A inh 100, KCNK9 block -13, KCNK3 inh -8.73, Kir21 block -14.3 | KCNK9 block conf 61.0% | Kir2-1 spec 81.0% | HEK293 Tl ctr 38.5%
CC12C(C(=O)O)C1(c1ccccc1)C2C(=O)O (configuration not stated)	none (no result: TMEM16A inh, KCNK9 block, Kir21 block)
COc1ccc(C(=O)C2CCCN(C3CSCCSC3)C2)c(C)c1 (configuration not stated)	none | KCNK9 block conf inactive | Kir2-1 spec inactive | HEK293 Tl ctr inactive
COC(=O)C(O)(c1ccc(NC(=S)NC(=O)c2ccccc2)cc1)C(F)(F)F (configuration not stated)	KCNK9 block -9.65 | KCNK9 block conf 46.0% | Kir2-1 spec inactive | HEK293 Tl ctr 25.5%
COc1ccc(OC)c(CN2CCCC(C(=O)c3sccc3C)C2)c1 (configuration not stated)	none | KCNK9 block conf inactive | Kir2-1 spec inactive | HEK293 Tl ctr inactive
C=CCn1c(O)c(C(CC)=Nc2cccc(C(F)(F)F)c2)c(=O)[nH]c1=O	none
O=C1/C(=C\c2ccc(Cl)c(Cl)c2)N2CCC1CC2	none | KCNK9 block conf inactive | Kir2-1 spec inactive | HEK293 Tl ctr inactive
Oc1ccc2ccccc2c1CN1CC=C(c2ccccc2)CC1	none | KCNK9 block conf inactive | Kir2-1 spec inactive | HEK293 Tl ctr inactive
COc1cc(NC(=O)CN2C3CCC2CC(O)(c2cccnc2)C3)cc(OC)c1 (configuration not stated)	none
CC1=C(C)CC2(C(=O)NC(=S)NC2=O)C(C)C1 (configuration not stated)	none (no result: TMEM16A inh, KCNK9 block, Kir21 block)
Cc1ccccc1N1CCN(C2CCCN(C(=O)COc3ccccc3)C2)CC1 (configuration not stated)	none | KCNK9 block conf inactive | Kir2-1 spec inactive | HEK293 Tl ctr inactive
Cc1ccc(Cn2nc(C)c(C=O)c2Cl)cc1	none
CCCCN1CCC(O)(c2ccccc2)C(C(=O)c2ccccc2)C1 (configuration not stated)	none | KCNK9 block conf inactive | Kir2-1 spec inactive | HEK293 Tl ctr inactive
COc1cccc2cc(-c3cc(=O)oc4ccc(OC(=O)N(C)C)cc34)oc12	none
CCOC(=O)C1(c2ccccc2)CCN(CCC(C#N)(c2ccccc2)c2ccccc2)CC1	KCNK9 block -8.15 | KCNK9 block conf 40.5% | Kir2-1 spec inactive | HEK293 Tl ctr 38.0%
CCOc1ccc(-c2cc(C)[n+](CCN3CCOCC3)c(-c3ccc(OCC)cc3)c2)cc1	none
COc1ccc(C(=O)C2CCCN(C3CSCCSC3)C2)c(OC)c1 (configuration not stated)	none
CC(N)C(=O)NC1C2C(=C(O)CC(O)C2O)C(=O)OC1(C)C(Cl)Cl (configuration not stated)	none (no result: TMEM16A inh, KCNK9 block, Kir21 block)
O=C1/C(=C\c2cc3c(cc2Cl)OCO3)N2CCC1CC2	none | KCNK9 block conf inactive | Kir2-1 spec inactive | HEK293 Tl ctr inactive
COc1ccc(NC2Oc3cc4c(cc3C(c3cc(OC)c(OC)c(OC)c3)C2C)OCO4)cc1 (configuration not stated)	none (no result: TMEM16A inh, KCNK9 block, Kir21 block)
Cc1ccc2c(C)cccc2c1	none (no result: TMEM16A inh, KCNK9 block, Kir21 block)
CCOC(=O)C1(CCc2ccccc2)CCN(Cc2cccc3cnccc23)CC1	none | KCNK9 block conf inactive | Kir2-1 spec inactive | HEK293 Tl ctr inactive
COC(=O)C1=C(C)NC(=S)NC1c1ccc(N(CCCl)CCCl)cc1Cl (configuration not stated)	none (no result: TMEM16A inh, KCNK9 block, Kir21 block)
CSc1ccc(CN2CCN(Cc3ccccc3Cl)CC2)cc1	Kir21 block -4.92 | KCNK9 block conf inactive | Kir2-1 spec 41.0% | HEK293 Tl ctr inactive
COc1ccc(C(=O)C2CCCN(Cc3ccc(F)cc3F)C2)cc1F (configuration not stated)	none | KCNK9 block conf inactive | Kir2-1 spec inactive | HEK293 Tl ctr inactive
COc1cccc(OC)c1CN1CCCC(C(=O)c2cccc(Cl)c2)C1 (configuration not stated)	none | KCNK9 block conf inactive | Kir2-1 spec inactive | HEK293 Tl ctr inactive
CC(C)(C)c1cc(OC(=O)Cc2ccccc2)ccc1O	KCNK9 block -12.4 | KCNK9 block conf 58.0% | Kir2-1 spec inactive | HEK293 Tl ctr 30.0%
